Common to all, as to experiment: NCI-60 one-dose screen, 48 h (100 = growth as untreated, 0 = no growth, -100 = all killed)
What all share (conditions): 10 µM unless noted

Experiment [1] relates to HT29 colon.
The test system of experiment [2] is SNB-75 CNS.
Experiment [3] has as its system U251 CNS.
Experiment [4] deals with PC-3 prostate.
Experiment [5] concerns SK-MEL-5 melanoma.
In experiment [6] the test system is UACC-62 melanoma.
The test system of experiment [7] is LOX IMVI melanoma.
Experiment [8] deals with SK-MEL-28 melanoma.
Experiment [9] deals with SK-MEL-2 melanoma.
The test system of experiment [10] is EKVX NSCLC.
In experiment [11] the test system is SN12C renal.
Experiment [12] has as its system UO-31 renal.
The subject of experiment [13] is TK-10 renal.
Experiment [14] deals with ACHN renal.
Experiment [15] has as its system CAKI-1 renal.
Experiment [16] has as its system A498 renal.
Experiment [17] has as its system CCRF-CEM leukemia.
For experiment [18], the system named is MOLT-4 leukemia.
Experiment [19] deals with SR leukemia.
The subject of experiment [20] is SNB-19 CNS.

Compounds without any hit were thinned out: in the full panel of roughly 83,000, 20% have a hit.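 Single-dose data. Exposure time 48 hours. Values below 10 considered active.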 A number with no mark means an inactive call. Active and inactive are the calls of the source.

`CCN(CC)CCNc1ccc(Cl)cc1Cl`: the growth in [1] was 101%; in experiment [2], 98.5%; in [3], 102%; in experiment [4], 97.3%; in experiment [5], 103%; in experiment [6], 112%. Besides, the growth was 102% in experiment [7]; 118% in experiment [8]; 108% in experiment [9]; 113% in experiment [10]; 113% in experiment [11]; 87.3% in experiment [12]. Moreover, the growth is 103% in experiment [13]; 113% in [14]; 94.6% in experiment [15]; 103% in experiment [16]; 104% in [17]; 95.9% in [18]. The growth in experiment [19] is 95.1%.

With `COC(=O)[C@]12CC[C@@H](C)[C@H](C)[C@@H]1C1=CC[C@@H]3[C@@]4(C)C=C(O)C(=O)[C@@]5(C)COC(=C54)C[C@@]3(C)[C@]1(C)CC2`, the growth is -70.6% (active) in experiment [1]; 12.7% in [2]; -26.5% (active) in [20]; -71.2% (active) in [4]; -98.1% (active) in [5]; -98.8% (active) in [7]. Moreover, the growth in [8] is -56.9% (active); in experiment [9], -62.8% (active); in experiment [10], -56.7% (active); in experiment [11], -29.9% (active); in [12], -50.2% (active); in [13] it was -62.3% (active). Also, the growth is -71.7% (active) in [14]; -45.7% (active) in experiment [15]; -78% (active) in experiment [16]; -60.8% (active) in [17]; -72.1% (active) in [18]; -68.2% (active) in experiment [19].

As for `O=C(Nc1ccc(Cl)cc1)Nc1ccc(Nc2nncc3ccccc23)cc1`, the growth in experiment [1] is 32.4%; in [2], 46.3%; in experiment [3], 18.3%; in [4], 1.46% (active); in experiment [5], 7.12% (active); in [6], 13.4%. In addition, the growth in [7] is 33.6%; in experiment [8], 44.1%; in experiment [9], 18.9%; in experiment [10], 20.6%; in [11], 26.4%; in [12] it was 19%. For the same compound, the growth in [13] is 32%; in experiment [14], 22.4%; in [15], 20.6%; in [16] it was 24.5%; in experiment [17] it was 13.1%; in [18], -1.61% (active). The growth in experiment [19] is 17.5%.

On to `CCC1=C(c2ccc(OC)cc2)C(C)(C)Oc2c1ccc(O)c2CN1CCCC1`, for which the growth in [1] is 50.4%; in experiment [2], 41.3%; in experiment [3] it was -25.4% (active); in experiment [4], 47.1%; in experiment [5], -97.6% (active); in experiment [6], 10.5%. Also, the growth in experiment [7] is -59.7% (active); in experiment [8], -75.6% (active); in experiment [9], -58.5% (active); in [10] it was 88.8%; in [11], 51.8%; in [12] it was 31.3%. For the same compound, the growth in experiment [13] was 57.3%; in experiment [14] it was 57.5%; in [15], 44.5%; in experiment [16], 58.4%; in [17], 21.2%; in experiment [18], 14.3%. Further, the growth in experiment [19] is -4.25% (active).

`C/C(=C\CCc1ccoc1)CC/C=C(\C)CCCN1CCC(CO)CC1`: the growth is 6.48% (active) in experiment [1]; 36.4% in experiment [2]; 76.2% in [20]; 57.8% in experiment [4]; -63.3% (active) in [6]; 56.3% in experiment [8]. The growth is 71.1% in experiment [11]; 75.1% in [12]; 97.2% in [13]; 59.4% in experiment [14]; 82.7% in [15]; 45% in [16]. Further, the growth is 37.9% in experiment [17], 24.6% in [18] and 2.6% (active) in experiment [19].

As for `N#CCNc1ccccc1N`, the growth was 86.4% in experiment [1]; 77.8% in [2]; 117% in [20]; 96% in [5]; 95.3% in [6]; 95.1% in experiment [7]. In addition, the growth in experiment [8] is 110%; in [9], 107%; in experiment [10] it was 89.6%; in experiment [11] it was 104%; in experiment [12], 65.1%; in experiment [13], 104%. Also, the growth is 104% in experiment [16], 85.1% in experiment [18] and 116% in [19].

As to `O=C1C2C3C=CC(O3)C2C(=O)N1Nc1ccccc1` (configuration not stated), the growth is 93.3% in experiment [2]; 111% in experiment [20]; 109% in [3]; 97.5% in experiment [4]; 109% in [5]; 100% in experiment [6]. In addition, the growth is 98% in experiment [7]; 105% in [8]; 133% in experiment [9]; 101% in [10]; 107% in experiment [11]; 101% in experiment [12]. For the same compound, the growth in [13] was 103%; in [14], 103%; in experiment [15] it was 93.5%; in experiment [16], 68.1%; in experiment [17], 96.1%; in [18], 101%. Moreover, in experiment [19], the growth was 126%.

In the case of `COc1ccc(C2CC(c3ccc(OC)c(OC)c3)=NN2C(=O)c2cc(OC)c(OC)c(OC)c2)c(OC)c1` (configuration not stated), the growth in experiment [1] is 59.9%; in [20], 91.8%; in experiment [3], 80.6%; in [4], 64.3%; in experiment [5], 42%; in [6], 58%. Further, the growth in experiment [7] is 56.6%; in experiment [8], 80.2%; in experiment [9], 68.2%; in experiment [10], 86.7%; in experiment [11], 91.3%; in experiment [12] it was 42.2%. The growth was 87.7% in experiment [13]; 65.2% in [14]; 34.6% in experiment [15]; 92.9% in experiment [17]; 106% in experiment [18]; 48.7% in experiment [19].

For the origin of these results see PubChem BioAssay (NCI).
